Compounds without any hit were thinned out: in the full panel of roughly 79,000, 15% have a hit. Unmarked numbers belong to inactive results. The source made the active and inactive calls. Cut-off read from the data, not from the text of the source: active = growth inhibition above about 70%; inactive = the rest.

The test in a line: NCI Yeast Anticancer Drug Screen. Data for the rad50EPP+ strain (AID 151).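 Note: 0% = growth of vehicle-treated control cultures.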 The conditions noted are these: S. cerevisiae rad50 mutant strain, stronger effect = higher value. Here is the method: Growth inhibition of yeast strains with defined genetic alterations is measured as a screen for potential anti-cancer activity. Selected strains with alterations in DNA damage repair or cell cycle control were exposed to compounds and growth inhibition was measured relative to vehicle treated controls. The strain used in this assay is rad50EPP+

As to `COc1ccc2nc(N/N=C/c3sccc3C)cc(C)c2c1`, the growth inhibition was -18% (at 1.2 µM); -19% (at 3.7 µM); -21% (at 11.0 µM); 15% (at 33.0 µM); 76% (active) (at 100.0 µM).

On to `COC1=C(N=[N+]=[N-])C(=O)c2ncccc2C1=O`, for which the growth inhibition runs as follows: (at 1.2 µM) 31%; (at 3.7 µM) 60%; (at 11.0 µM) 89% (active); (at 33.0 µM) 94% (active); (at 100.0 µM) 95% (active).

For the compound `COc1ccc(/C(=N/O)c2ccccc2C2=Nc3ccccc3C(NCc3ccccc3)O2)cc1C` (stereo not given), the growth inhibition was 3% (at 1.2 µM); 1% (at 3.7 µM); 15% (at 11.0 µM); 49% (at 33.0 µM); 82% (active) (at 100.0 µM).

With `CC(C)(C(=O)NN)c1ccccc1`, the growth inhibition (at 1.2 µM) is 4%; the growth inhibition (at 3.7 µM) is 25%; the growth inhibition (at 11.0 µM) was 52%; the growth inhibition (at 33.0 µM) is 68%; the growth inhibition (at 100.0 µM) is 85% (active).

In the case of `COc1ccc(C(=O)OCCc2ccccc2)cc1`, the growth inhibition runs as follows: (at 1.2 µM) 10%; (at 3.7 µM) 16%; (at 11.0 µM) 19%; (at 33.0 µM) 31%; (at 100.0 µM) 47%.

For `O=C(c1c(F)c(F)c(F)c(F)c1F)c1c(F)c(F)c(F)c(F)c1F`, the growth inhibition was 30% (at 1.2 µM); 60% (at 3.7 µM); 94% (active) (at 11.0 µM); 96% (active) (at 33.0 µM); 92% (active) (at 100.0 µM).

Consider `CCCCCC/C(C)=N/Nc1ccc([N+](=O)[O-])cc1[N+](=O)[O-]`, for which the growth inhibition is -7% (at 1.2 µM); -21% (at 3.7 µM); 14% (at 11.0 µM); 22% (at 33.0 µM); 23% (at 100.0 µM).

Regarding `COc1ccc2c(Cc3c4ccccc4cc4ccccc34)cncc2c1O`, the growth inhibition reads like this: (at 1.2 µM) 4%; (at 3.7 µM) 18%; (at 11.0 µM) 41%; (at 33.0 µM) 68%; (at 100.0 µM) 80% (active).

The values above are taken from PubChem BioAssay (NCI).
